Data from PubChem BioAssay.
Calls of active or inactive are those of the source.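 How the source made its calls, unless noted: active means differentiation response of at least 50%, scaled between solvent and reference control, from cells with both markers; inactive means the rest.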

Tests used:
[1] = reduced mouse 2C T cell binding to pMHC/ICAM-1 vesicles – MLPCN validation set, flow cytometry, LFA-1/ICAM-1 modulator project, pilot screen (AID 2523;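 active means response below a set limit, under 55% cells CD8-positive and vesicle-bound, and CD8 cells' 90th-percentile brightness under 279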;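 on vesicle binding response: mean PE anti-B7-1 fluorescence of CD8+ cells relative to row control; 100% = QL9-loaded vesicles with DMSO vehicle in the same plate row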); conditions: 2C mouse CD8+ T cells, at 7 µM, stronger effect = lower value; double positive events: measured here: CD8+/vesicle+ event percentage
[2] = target: Integrin beta-1 (Homo sapiens) + Integrin alpha-4 (Homo sapiens) (UniProt P13612+P05556); test: alpha4beta1 integrin LIBS antibody binding reduction – U937 cells, HUTS-21 mAb, flow cytometry, validation set, VLA-4 allosteric modulator project, pilot screen (AID 2674;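 active means inhibition above 50%, about 3 SD of the validation set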;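 further: antibody binding induced by the VLA-4 ligand LDV present at three times its Kd; 0% = LDV ligand with antibody and no compound and 100% = antibody without LDV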); conditions: HUTS-21 LIBS mAb binding, at 6.7 µM, stronger effect = higher value, binding induced by LDV ligand
Chain of Integrin beta-1 (Homo sapiens) + Integrin alpha-4 (Homo sapiens) (P05556 whole entry, looked up): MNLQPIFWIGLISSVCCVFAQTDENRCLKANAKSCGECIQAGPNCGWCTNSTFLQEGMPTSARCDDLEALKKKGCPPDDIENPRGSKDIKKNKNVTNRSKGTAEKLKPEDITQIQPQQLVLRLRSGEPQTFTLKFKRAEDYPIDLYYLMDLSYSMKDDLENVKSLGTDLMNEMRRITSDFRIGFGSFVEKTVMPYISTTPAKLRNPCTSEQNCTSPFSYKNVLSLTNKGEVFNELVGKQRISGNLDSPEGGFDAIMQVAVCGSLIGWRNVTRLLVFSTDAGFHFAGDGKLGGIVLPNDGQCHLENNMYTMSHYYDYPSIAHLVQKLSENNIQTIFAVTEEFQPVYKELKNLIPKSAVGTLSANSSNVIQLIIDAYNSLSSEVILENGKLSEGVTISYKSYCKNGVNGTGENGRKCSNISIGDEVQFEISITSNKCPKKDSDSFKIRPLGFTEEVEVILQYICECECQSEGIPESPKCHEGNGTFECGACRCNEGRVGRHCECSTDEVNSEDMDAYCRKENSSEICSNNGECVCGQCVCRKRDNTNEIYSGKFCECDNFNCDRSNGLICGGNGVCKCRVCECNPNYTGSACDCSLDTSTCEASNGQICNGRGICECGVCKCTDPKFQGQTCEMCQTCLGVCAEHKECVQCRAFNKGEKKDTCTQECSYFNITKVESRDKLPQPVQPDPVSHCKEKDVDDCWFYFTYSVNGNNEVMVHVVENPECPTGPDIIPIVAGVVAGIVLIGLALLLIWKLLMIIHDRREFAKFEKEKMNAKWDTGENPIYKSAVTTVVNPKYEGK
Chain of Integrin beta-1 (Homo sapiens) + Integrin alpha-4 (Homo sapiens) (P13612 whole entry, looked up): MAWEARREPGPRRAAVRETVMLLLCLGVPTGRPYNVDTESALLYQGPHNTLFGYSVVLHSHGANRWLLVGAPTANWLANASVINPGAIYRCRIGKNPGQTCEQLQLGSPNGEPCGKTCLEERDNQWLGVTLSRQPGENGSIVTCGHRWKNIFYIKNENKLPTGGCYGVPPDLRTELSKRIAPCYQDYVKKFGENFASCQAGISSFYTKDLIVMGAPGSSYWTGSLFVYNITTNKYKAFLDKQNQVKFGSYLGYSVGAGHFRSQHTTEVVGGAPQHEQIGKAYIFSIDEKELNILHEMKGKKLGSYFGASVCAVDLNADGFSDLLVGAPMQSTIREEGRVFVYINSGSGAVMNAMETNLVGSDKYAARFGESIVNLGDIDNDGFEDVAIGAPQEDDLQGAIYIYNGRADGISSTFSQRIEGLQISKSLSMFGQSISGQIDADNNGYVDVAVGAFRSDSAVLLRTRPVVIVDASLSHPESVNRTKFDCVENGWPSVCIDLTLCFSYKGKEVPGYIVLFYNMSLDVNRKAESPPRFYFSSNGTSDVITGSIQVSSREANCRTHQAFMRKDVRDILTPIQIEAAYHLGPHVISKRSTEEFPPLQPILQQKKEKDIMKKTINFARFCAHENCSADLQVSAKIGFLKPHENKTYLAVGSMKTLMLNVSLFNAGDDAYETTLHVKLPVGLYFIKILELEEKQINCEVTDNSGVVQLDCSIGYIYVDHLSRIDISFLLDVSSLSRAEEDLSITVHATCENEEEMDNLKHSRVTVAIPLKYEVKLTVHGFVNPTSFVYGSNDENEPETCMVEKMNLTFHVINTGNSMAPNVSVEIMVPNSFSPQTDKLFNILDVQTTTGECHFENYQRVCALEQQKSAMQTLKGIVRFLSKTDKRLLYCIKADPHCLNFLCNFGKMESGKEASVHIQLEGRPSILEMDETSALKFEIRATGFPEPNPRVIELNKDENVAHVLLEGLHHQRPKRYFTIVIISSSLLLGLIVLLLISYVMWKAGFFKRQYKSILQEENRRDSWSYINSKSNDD

[3] = calorie-restriction mimetic ROS inhibitors, yeast – validation compound set, pilot screen (AID 2706;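 active means superoxide response below 65% of plate, a cut near 3 SD across the whole screen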;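 further: yeast exposed to compound for one week at 30 degrees C before staining; 100% = mean of all compound wells on the same plate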); conditions: S. cerevisiae aging, superoxide DHE fluorescence; at 10 µM, stronger effect = lower value
[4] = target: Beta-adrenergic receptor kinase 1 (Homo sapiens) (UniProt P25098); test: GRK2 binders displacing RNA aptamer, biochemical, validation, human GRK2, bead flow cytometry (AID 488806;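 active means aptamer binding inhibition above 30%, about 3 SD of noise from non-fluorescent compounds; inactive means inhibition at or below 30%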); conditions: bead-bound GRK2, FAM-aptamer displacement, at 10 µM, stronger effect = higher value
Chain of Beta-adrenergic receptor kinase 1 (Homo sapiens) (P25098 whole entry, looked up): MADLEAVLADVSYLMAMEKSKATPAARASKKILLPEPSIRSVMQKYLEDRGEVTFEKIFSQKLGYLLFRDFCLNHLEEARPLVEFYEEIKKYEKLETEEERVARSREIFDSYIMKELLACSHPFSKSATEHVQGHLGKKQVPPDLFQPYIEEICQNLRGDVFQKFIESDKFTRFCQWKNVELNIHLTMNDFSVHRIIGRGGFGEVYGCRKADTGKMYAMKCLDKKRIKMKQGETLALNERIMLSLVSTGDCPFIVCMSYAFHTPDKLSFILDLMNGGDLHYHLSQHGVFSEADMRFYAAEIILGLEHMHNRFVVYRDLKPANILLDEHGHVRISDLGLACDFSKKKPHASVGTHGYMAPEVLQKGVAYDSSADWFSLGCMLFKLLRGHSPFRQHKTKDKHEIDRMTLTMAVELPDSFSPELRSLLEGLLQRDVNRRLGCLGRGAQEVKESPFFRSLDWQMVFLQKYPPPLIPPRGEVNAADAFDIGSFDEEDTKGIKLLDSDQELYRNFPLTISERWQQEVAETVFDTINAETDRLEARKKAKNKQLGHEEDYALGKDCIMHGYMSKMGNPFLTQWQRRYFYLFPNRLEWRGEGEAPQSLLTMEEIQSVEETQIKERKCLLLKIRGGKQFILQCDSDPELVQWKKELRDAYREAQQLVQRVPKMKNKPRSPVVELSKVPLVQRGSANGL

[5] = target: AP-2 complex subunit beta (Homo sapiens) (UniProt P63010); test: beta-arrestin/AP2 interaction blockers – biochemical, validation set, GST-AP2 beads, flow cytometry, pilot screen (AID 504541;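 active means inhibition above 54%, about 3 SD of non-fluorescent compounds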;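 further: AP2 carries R879A mutation and is captured from E. coli lysate; bead-bound FITC arrestin peptide fluorescence measuring arrestin peptide binding to AP2; 0% = DMSO wells and 100% = excess unlabeled arrestin peptide control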); conditions: FITC arrestin peptide, at 10 µM, stronger effect = higher value, AP2 beta2 appendage fragment, R879A mutant
Chain of AP-2 complex subunit beta (Homo sapiens) (P63010 whole entry, looked up, the tested form may be a part, one chain of several): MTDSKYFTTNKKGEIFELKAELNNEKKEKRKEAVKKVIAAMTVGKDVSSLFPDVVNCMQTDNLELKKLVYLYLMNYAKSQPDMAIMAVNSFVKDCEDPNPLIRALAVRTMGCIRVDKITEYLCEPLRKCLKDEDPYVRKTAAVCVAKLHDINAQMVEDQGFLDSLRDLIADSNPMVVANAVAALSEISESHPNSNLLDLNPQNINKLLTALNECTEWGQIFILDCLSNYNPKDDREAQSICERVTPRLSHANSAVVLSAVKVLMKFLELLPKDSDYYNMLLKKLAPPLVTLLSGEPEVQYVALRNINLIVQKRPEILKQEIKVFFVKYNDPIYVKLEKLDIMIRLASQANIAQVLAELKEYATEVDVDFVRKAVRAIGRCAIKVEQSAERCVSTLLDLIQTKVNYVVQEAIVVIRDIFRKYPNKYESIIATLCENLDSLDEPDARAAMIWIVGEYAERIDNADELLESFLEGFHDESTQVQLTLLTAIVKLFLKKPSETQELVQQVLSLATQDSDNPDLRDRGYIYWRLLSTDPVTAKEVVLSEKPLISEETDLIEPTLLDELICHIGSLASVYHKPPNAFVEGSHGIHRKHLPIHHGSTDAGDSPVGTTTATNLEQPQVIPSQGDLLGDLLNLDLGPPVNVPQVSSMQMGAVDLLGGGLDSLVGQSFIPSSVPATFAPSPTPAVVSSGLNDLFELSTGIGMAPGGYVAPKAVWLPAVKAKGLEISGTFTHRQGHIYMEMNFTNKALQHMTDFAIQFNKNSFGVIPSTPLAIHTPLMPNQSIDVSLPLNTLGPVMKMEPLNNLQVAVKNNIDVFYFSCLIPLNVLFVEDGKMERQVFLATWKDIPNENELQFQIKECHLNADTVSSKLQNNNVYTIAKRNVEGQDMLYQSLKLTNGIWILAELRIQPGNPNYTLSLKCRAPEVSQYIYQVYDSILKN

[6] = cytosolic pH regulators acting via V-ATPase – S. cerevisiae, pHLuorin, HTS validation (AID 504600; in the data active means response above about 15%;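 further: plate controls were DMSO for no effect and reference compound for full effect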); conditions: V-ATPase proton transport, at 10 µM, stronger effect = higher value
[7] = system: anti-desmoglein-3 scFv antibody binding to human DSG3; test: blockers of pathogenic pemphigus antibody–desmoglein-3 binding – biochemical, validation compound set, bead-based, flow cytometry, pilot screen (AID 588368;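 active means binding below the plate cutoff, the plate median minus 3 SD, with a reading above zero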;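 further: signal is the median channel fluorescence of bead-bound GFP antibody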); conditions: Protein G beads, DSG3-Fc, scFv-GFP binding, at 10 µM, stronger effect = lower value
[8] = Nile Red efflux blockade in pump-expressing yeast – validation compound set, multiplex, phenotypic, pilot screen (AID 588506;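 active means efflux inhibition above 0.42, the validation set average plus 4 SD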;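 further: Nile Red retained in cells so higher fluorescence means more efflux inhibition; 0 = negative control wells and 1 = enniatin B 25 µM full block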); conditions: S. cerevisiae pump-expressing triplex, Nile Red efflux flow cytometry; at 10 µM; stronger effect = higher value; the pumps come from Candida albicans
[9] = target: ATP-binding cassette sub-family B member 6 (Homo sapiens) (UniProt Q9NP58); test: blockers of ABCB6-driven porphyrin uptake – K562-ABCB6 cells, flow cytometry, validation set, pilot screen (AID 588550;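 active means inhibition above the screen-wide mean plus 3 SD, about 51%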;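 further: 0% = DMSO wells and 100% = benzethonium chloride 70 µM positive control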); conditions: K562-ABCB6 porphyrin accumulation, 1 h, at 10 µM, stronger effect = higher value
Chain of ATP-binding cassette sub-family B member 6 (Homo sapiens) (Q9NP58 whole entry, looked up): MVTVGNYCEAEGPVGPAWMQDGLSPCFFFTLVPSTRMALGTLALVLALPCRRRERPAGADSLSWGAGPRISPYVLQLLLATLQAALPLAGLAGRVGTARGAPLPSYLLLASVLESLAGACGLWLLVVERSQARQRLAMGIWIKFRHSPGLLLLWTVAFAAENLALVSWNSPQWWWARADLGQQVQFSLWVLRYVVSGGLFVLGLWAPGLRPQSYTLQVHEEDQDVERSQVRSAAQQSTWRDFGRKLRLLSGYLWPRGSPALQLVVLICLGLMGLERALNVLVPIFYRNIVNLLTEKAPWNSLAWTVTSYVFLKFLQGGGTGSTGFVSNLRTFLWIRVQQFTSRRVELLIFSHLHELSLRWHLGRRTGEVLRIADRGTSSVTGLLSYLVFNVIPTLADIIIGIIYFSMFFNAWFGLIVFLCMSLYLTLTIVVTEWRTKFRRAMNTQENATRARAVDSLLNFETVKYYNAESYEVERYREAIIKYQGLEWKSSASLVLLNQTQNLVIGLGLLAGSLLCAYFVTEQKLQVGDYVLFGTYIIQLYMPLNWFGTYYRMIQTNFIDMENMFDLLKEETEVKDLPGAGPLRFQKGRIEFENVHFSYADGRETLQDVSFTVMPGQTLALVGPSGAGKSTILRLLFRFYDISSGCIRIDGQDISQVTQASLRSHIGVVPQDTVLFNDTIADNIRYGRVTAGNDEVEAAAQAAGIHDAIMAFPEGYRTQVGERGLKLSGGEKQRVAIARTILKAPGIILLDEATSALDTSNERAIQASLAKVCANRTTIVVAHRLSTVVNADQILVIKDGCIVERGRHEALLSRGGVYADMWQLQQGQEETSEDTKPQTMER

[10] = AML differentiation inducers, ER-HoxA9 marrow cells – cell-based, GFP/MAC1 double positive, flow cytometry, validation set, primary screen (AID 588685); conditions: stronger effect = higher value, normalized: vehicle 0, fulvestrant 100;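 further: compound exposure lasts four days before antibody staining and flow analysis; 0% = DMSO wells and 100% = 5 µM fulvestrant positive control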

Cc1nc(N[C@@H](Cc2c[nH]c3ccccc23)C(=O)O)c2oc3ccccc3c2n1
inactive: vesicle binding response [1] 218% | inhibition [2] -0.24% | superoxide response (% of plate) [3] 104% | aptamer binding inhibition [4] 0% | inhibition [5] -8.46% | response [6] -0.92% | binding (% of control) [7] 102% | efflux inhibition (fraction of control) [8] -0.24 | inhibition [9] 9% | differentiation response [10] -9.89%
62.1%: double positive events [1]

CCCCC[C@H](O)/C=C/[C@@H]1[C@@H](CCCCCCC(=O)O)[C@@H](O)C[C@H]1O
inactive: vesicle binding response [1] 114% | inhibition [2] 5.36% | superoxide response (% of plate) [3] 104% | aptamer binding inhibition [4] 2% | inhibition [5] -0.39% | response [6] 1.43% | binding (% of control) [7] 99.8% | efflux inhibition (fraction of control) [8] 0.29 | inhibition [9] 9% | differentiation response [10] -26%
55.5%: double positive events [1]

CC(=Nc1ccccc1)C1=C(O)CCCC1=O
61.6%: double positive events [1]
inactive: vesicle binding response [1] 312% | inhibition [2] 13.8% | superoxide response (% of plate) [3] 104% | aptamer binding inhibition [4] 1% | inhibition [5] -9.14% | response [6] 8.27% | binding (% of control) [7] 97.7% | efflux inhibition (fraction of control) [8] -0.24 | inhibition [9] 0% | differentiation response [10] -21.2%

COc1ccc(CNC(=O)c2cc3c(=O)n4ccccc4nc3n(Cc3cccnc3)c2=N)cc1
inactive: vesicle binding response [1] 131% | inhibition [2] -2.11% | superoxide response (% of plate) [3] 92.2% | aptamer binding inhibition [4] -6% | inhibition [5] -0.26% | response [6] 3.99% | binding (% of control) [7] 112% | efflux inhibition (fraction of control) [8] 0.22 | inhibition [9] 4% | differentiation response [10] -9.89%
60.5%: double positive events [1]

N=c1ccn(CC(=O)NC(N)=O)c2ccccc12
55.8%: double positive events [1]
inactive: vesicle binding response [1] 241% | inhibition [2] 12.8% | superoxide response (% of plate) [3] 99.5% | aptamer binding inhibition [4] 4% | inhibition [5] 8.55% | response [6] 14.2% | binding (% of control) [7] 95.7% | efflux inhibition (fraction of control) [8] -0.09 | inhibition [9] -15% | differentiation response [10] -3.43%

CCCCNC(=O)NS(=O)(=O)c1ccc(C)cc1
inactive: vesicle binding response [1] 172% | inhibition [2] 12.8% | superoxide response (% of plate) [3] 108% | aptamer binding inhibition [4] 4% | inhibition [5] -9.7% | response [6] 8.22% | binding (% of control) [7] 99% | efflux inhibition (fraction of control) [8] -0.05 | inhibition [9] 9% | differentiation response [10] -19.6%
56.1%: double positive events [1]

CC1(C)CC(=O)c2cc(O)ccc2O1
inactive: vesicle binding response [1] 199% | inhibition [2] 13.8% | superoxide response (% of plate) [3] 95.8% | aptamer binding inhibition [4] 3% | inhibition [5] 10.6% | response [6] -2.03% | binding (% of control) [7] 107% | efflux inhibition (fraction of control) [8] -0.01 | inhibition [9] 11% | differentiation response [10] -13.1%
61%: double positive events [1]

O=Cc1ccc(N2CCCCC2)cc1
54.6%: double positive events [1]
inactive: vesicle binding response [1] 201% | inhibition [2] 10.9% | superoxide response (% of plate) [3] 106% | aptamer binding inhibition [4] 3% | inhibition [5] -10.3% | response [6] 1.25% | binding (% of control) [7] 101% | efflux inhibition (fraction of control) [8] -0.05 | inhibition [9] 4% | differentiation response [10] -3.43%

CC(=O)N=c1sc(S(N)(=O)=O)nn1C
48.1%: double positive events [1]
inactive: vesicle binding response [1] 166% | inhibition [2] -9.57% | superoxide response (% of plate) [3] 97% | aptamer binding inhibition [4] 4% | inhibition [5] -6.47% | response [6] -25.8% | binding (% of control) [7] 99.6% | efflux inhibition (fraction of control) [8] -0.01 | inhibition [9] 8% | differentiation response [10] 11.1%

Cc1ncc(C(=O)O)c(C(=O)O)c1N
52.2%: double positive events [1]
inactive: vesicle binding response [1] 184% | inhibition [2] 4.42% | superoxide response (% of plate) [3] 110% | aptamer binding inhibition [4] 2% | inhibition [5] -2.62% | response [6] -3.73% | binding (% of control) [7] 100% | efflux inhibition (fraction of control) [8] -0.09 | inhibition [9] 8% | differentiation response [10] -14.7%

Cc1ccc(OCCSc2ncccn2)c(C)c1
49.1%: double positive events [1]
inactive: vesicle binding response [1] 186% | inhibition [2] 3.49% | superoxide response (% of plate) [3] 114% | aptamer binding inhibition [4] 1% | inhibition [5] -11.2% | response [6] 12.3% | binding (% of control) [7] 98% | efflux inhibition (fraction of control) [8] 0.14 | inhibition [9] 10% | differentiation response [10] -13.1%

COc1c2occc2c(OC)c2c(=O)cc(C)oc12
inactive: vesicle binding response [1] 176% | inhibition [2] 8.15% | superoxide response (% of plate) [3] 108% | aptamer binding inhibition [4] 1% | inhibition [5] -4.24% | response [6] 3.33% | binding (% of control) [7] 102% | efflux inhibition (fraction of control) [8] 0.1 | inhibition [9] 5% | differentiation response [10] 33.7%
48.6%: double positive events [1]

Cc1c(OCC(=O)NC(Cc2c[nH]c3ccc(O)cc23)C(=O)O)ccc2c3c(c(=O)oc12)CCC3 (stereo not given)
inactive: vesicle binding response [1] 218% | inhibition [2] 6.29% | superoxide response (% of plate) [3] 87.9% | aptamer binding inhibition [4] 3% | inhibition [5] 3.65% | response [6] 6.27% | binding (% of control) [7] 101% | efflux inhibition (fraction of control) [8] -0.5 | inhibition [9] 11% | differentiation response [10] -22.8%
51.4%: double positive events [1]

CC1(C)Cc2nc3oc4c(NCc5ccccc5)ncnc4c3cc2CO1
inactive: vesicle binding response [1] 183% | inhibition [2] 4.42% | superoxide response (% of plate) [3] 95.3% | aptamer binding inhibition [4] -2% | inhibition [5] -8.27% | response [6] -4.11% | binding (% of control) [7] 105% | efflux inhibition (fraction of control) [8] -0.2 | inhibition [9] 5% | differentiation response [10] 0%
49.8%: double positive events [1]

CN(C)C(=O)C(CCN1CCC(O)(c2ccc(Cl)cc2)CC1)(c1ccccc1)c1ccccc1
inactive: vesicle binding response [1] 180% | inhibition [2] 44% | superoxide response (% of plate) [3] 86.8% | aptamer binding inhibition [4] 1% | inhibition [5] 2.98% | response [6] 6.9% | binding (% of control) [7] 104% | efflux inhibition (fraction of control) [8] 0.08 | inhibition [9] 2% | differentiation response [10] -3.02%
70.4%: double positive events [1]
